Measured values published in the supplement of paper PMC10981050.
Several values for one entry are separate records, joined by “and”; a condition that tells them apart may be missing. Equal values may be shown once.

Experiments:
Assay in all cases: cell viability relative to vehicle control; higher = less cytotoxic
Conditions in all cases: 10 µM
[1] = tested on: K562
Method in brief: (§1)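 After removal of identity-inconsistent compounds, the Selleck bioactive, kinase and epigenetic probe libraries were screened on CRISPR-edited mutant clones and isogenic wild-type clones of four leukaemia lines. Plates were 384-well, each well holding 2000 cells in 50 µL medium and receiving a single 10 µM acoustically dispensed dose. CellTiter-Glo luminescence was read 48 h later, after the supernatant was taken off. Genedata Screener was used to express viability as percent of the on-plate vehicle control.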

[2] = tested on: MARIMO
Method in brief: as §1

[3] = tested on: MOLM14
Method in brief: as §1

[4] = tested on: OCI-AML2
Method in brief: as §1

SMILES	cell viability ([1]; SRSF2 genotype: SRSF2 P95H/wt)	cell viability ([1]; SRSF2 genotype: SRSF2 wt/wt) [%]	cell viability ([2]; SRSF2 genotype: SRSF2 P95H/wt) [%]	cell viability ([2]; SRSF2 genotype: SRSF2 wt/wt) [%]	cell viability ([3]; SRSF2 genotype: SRSF2 P95H/wt) [%]	cell viability ([3]; SRSF2 genotype: SRSF2 wt/wt) [%]	cell viability ([4]; SRSF2 genotype: P95H/wt) [%]	cell viability ([4]; SRSF2 genotype: wt/wt) [%]
CCn1cc(-c2ccnc3[nH]c(-c4cccc(CN(C)C)c4)cc23)c(-c2ccc(NC(=O)N(C)C)cc2)n1	36.2% and 51.2%	45.9	30.3	27	1.95	2.96	1.06	7.2
COC(=O)c1cc(OC)c2c(c1-c1c(C(=O)OC)cc(OC)c3c1OCO3)OCO2 [Bifendate]	109%	98.7	101	101	99.3	101	106	94.3
Nc1cc(C(F)(F)F)c(-c2cc(N3CCOCC3)nc(N3CCOCC3)n2)cn1	30.2% and 37.9%	31.9	23.2	20.3	11.9	11	11.6	15.7
CC1(COc2ccc3c(c2)ncn3-c2ccc3cccc(N4CCC(N)CC4)c3n2)COC1	84.9% and 68.8%	71.4	5.64	16.6	5.66	1.2	14.6	13
Cc1ccc(S(=O)(=O)OCC(=O)Nc2ccc(C(=O)O)c(O)c2)cc1	95.9% and 95.6%	97.9	95.7	102	99.7	101	94.2	101
CC(C)C[C@@H](C=O)NC(=O)[C@H](CC(C)C)NC(=O)[C@H](CC(C)C)NC(=O)OCc1ccccc1	1.82% and 1.99%	1.37	0.54	1.13	0.49	0.53	0.36	0.41
Cc1c(C(=O)N2CCOc3ccc(-c4ccc(N)nc4)cc3C2)ccc(S(C)(=O)=O)c1F	84.6% and 89.8%	84.4	81.4	76.9	71.2	63.6	70	67.8
COc1cc2c(Oc3ccc4[nH]c(C)cc4c3F)ncnc2cc1OCCCN1CCCC1 [Cediranib (AZD2171)]	4.41% and 2.97%	11.7	55.1	48.3	2.27	1.47	9.24	21.7
CO[C@H]1C[C@H](O[C@@H]2/C(C)=C/C[C@@H]3C[C@@H](C[C@]4(CC[C@H](C)[C@@H](C5CCCCC5)O4)O3)OC(=O)[C@@H]3C=C(C)/C(=N/O)[C@H]4OC/C(=C\C=C\[C@@H]2C)[C@]43O)O[C@@H](C)[C@@H]1O [Selamectin]	16.6% and 37.1%	27.3	3.71	4.17	38.4	17	10.6	24.5
C[C@]12CC[C@H](O)CC1=CC[C@@H]1[C@@H]2CC[C@]2(C)C(n3cnc4ccccc43)=CC[C@@H]12 [Galeterone (TOK-001)]	83% and 93.4%	95.7	77.5	81.9	88.2	97.8	80.3	80.1
COC(=O)c1c2c(c3ccccc3c1O)OC(C)(C)C=C2 [Rubimaillin]	86.1% and 90%	79.6	20	39.7	2.68	3.56	28.1	41.4
N[C@@H]1CCCN(c2c(/C=C3\SC(=O)NC3=O)cccc2-c2ccccc2)C1	82.5% and 88.2%	81.1	83.9	93	90.8	105	78.6	75.1
CC(=O)NS(=O)(=O)c1ccc(N)cc1 [Sulfacetamide Sodium]	96.5% and 94.7%	101	96.3	101	101	101	108	96.6
CS(=O)(=O)CCNCc1ccc(-c2ccc3ncnc(Nc4ccc(OCc5cccc(F)c5)c(Cl)c4)c3c2)o1 [Lapatinib]	40.9% and 35.3%	35.8	83.2	77.6	75.4	75.6	22.2	45.5
O=C(NCCCNc1nc(Nc2cccc(CN3CCOCC3)c2)ncc1C1CC1)C1CCC1	74.5% and 95.7%	84.8	69.5	74.1	8.31	6.65	17.8	21.4
C#Cc1cccc(Nc2ncnc3cc(OCCOC)c(OCCOC)cc23)c1 [Erlotinib(OSI-744)]	83.5% and 94.5%	84.8	75.9	84.8	79	84.6	77.9	84.4
C[N+]1(C)[C@@H]2CC[C@H]1C[C@@H](OC(=O)C(O)c1ccccc1)C2 (stereo partly specified) [Homatropine Methylbromide]	103% and 100%	101	106	114	102	104	92.9	105
Cc1ccccc1N1C(=O)c2cc(S(N)(=O)=O)c(Cl)cc2NC1C (stereo unspecified) [Metolazone (Zaroxolyn)]	104% and 99.9%	96.7	96	99.7	99.5	97	101	98.3
Oc1cc2c(cc1O)[C@@H]1c3ccc(O)c(O)c3OC[C@]1(O)C2 [Hematoxylin (Hydroxybrazilin)]	97% and 94.6%	94.1	95.7	98.5	99.8	99.7	101	98.4

SMILES	cell viability ([1]; SRSF2 genotype: SRSF2 P95H/wt)	cell viability ([1]; SRSF2 genotype: SRSF2 wt/wt) [%]	cell viability ([2]; SRSF2 genotype: SRSF2 P95H/wt) [%]	cell viability ([2]; SRSF2 genotype: SRSF2 wt/wt) [%]	cell viability ([3]; SRSF2 genotype: SRSF2 P95H/wt) [%]	cell viability ([3]; SRSF2 genotype: SRSF2 wt/wt) [%]	cell viability ([4]; SRSF2 genotype: P95H/wt) [%]	cell viability ([4]; SRSF2 genotype: wt/wt) [%]
C=CC(=O)N1CC[C@@H](Oc2nc(Nc3ccc(N4CCC(N5CCN(C)CC5)CC4)cc3)c(C(N)=O)nc2CC)C1 [ASP8273 (Naquotinib)]	51.2% and 34.1%	47.1	26.7	29.7	8.47	10.5	20.4	24.4
Cc1ccc(C=O)o1 [5-Methyl furfural]	104%	95.7	99.8	94.2	99.1	101	103	103
C[C@H](CCC(=O)O)[C@H]1CC[C@H]2[C@@H]3CC[C@@H]4C[C@H](O)CC[C@]4(C)[C@H]3CC[C@]12C [Lithocholic acid]	102% and 101%	101	106	113	98.9	104	107	112
Clc1ccc(C(Cn2ccnc2)OCc2ccsc2Cl)c(Cl)c1 (stereo unspecified) [Tioconazole]	69.5% and 76.7%	71.6	69.7	71.2	62.4	69.5	59.9	63.1
CCNC(=O)[C@@H]1CCCN1C(=O)[C@H](CCCN=C(N)N)NC(=O)[C@H](CC(C)C)NC(=O)[C@@H](CC(C)C)NC(=O)[C@H](Cc1ccc(O)cc1)NC(=O)[C@H](CO)NC(=O)[C@H](Cc1c[nH]c2ccccc12)NC(=O)[C@H](Cc1cnc[nH]1)NC(=O)[C@@H]1CCC(=O)N1 [S3718 Leuprolide Acetate.cdx]	104% and 107%	102	110	112	103	105	102	108
CCOC(=O)C1OC1C(=O)NC(CC(C)C)C(=O)NCCC(C)C (stereo unspecified)	103%	97.2	96.3	101	88.7	101	98.5	104
CC1=CC(=O)[C@@H]2C[C@H]1C2(C)C [(-)-Verbenone]	105% and 102%	96.3	92.5	98.8	90.8	95.7	87.2	96.3
CN1CCN(c2ccc(OC(F)(F)F)c(Nc3ncc4c(n3)-c3c(c(C(N)=O)nn3CCO)CC4)c2)CC1	29.2% and 49.6%	46	24.7	22.9	17.5	4.9	14.6	18.8
CN1CC[C@@H](NC(=O)Nc2ccc(C#N)cc2)C[C@@H]1c1nc2ccccc2[nH]1	98.5% and 104%	107	104	109	98.8	100	98.1	112
O=C(Nc1ccccc1Br)N[C@@H]1CCN(c2ccc(C(F)(F)F)cn2)C1	88.5% and 90.8%	91.5	89.3	101	98.5	99.3	78.4	89.7
OC[C@H]1O[C@@H](OCCc2ccc(O)cc2)[C@H](O)[C@@H](O)[C@@H]1O [Salidroside (Rhodioloside)]	101% and 105%	102	106	104	105	109	101	94.6
CC(=O)c1cc([N+](=O)[O-])c(Sc2ccc(F)cc2F)s1	69% and 79.6%	71	57.1	54.2	13.7	12.3	76.6	35.3
O=C(O)c1cccnc1Nc1cccc(C(F)(F)F)c1 [Niflumic acid]	97.2% and 100%	94.6	94.1	97.8	93.8	98.5	101	104
Nc1cccc2c1CN(C1CCC(=O)NC1=O)C2=O (stereo unspecified) [Lenalidomide (CC-5013)]	98.2% and 96.6%	94.8	97.1	101	91.3	93.5	118	113
NC(=O)[C@@H]1CC[C@@H]2CN1C(=O)N2OS(=O)(=O)O [Avibactam sodium]	102% and 116%	112	110	106	108	111	102	101
Nc1nc(F)nc2c1ncn2[C@@H]1O[C@H](CO)[C@@H](O)[C@@H]1O [Fludarabine (Fludara)]	102% and 107%	100	64.5	77.6	65.7	82.8	4.58	5.52
CN1CCc2nc(C(=O)N[C@@H]3C[C@@H](C(=O)N(C)C)CC[C@@H]3NC(=O)C(=O)Nc3ccc(Cl)cn3)sc2C1 [Edoxaban]	98.2% and 93.3%	92.5	95.7	102	99.4	95.6	92.9	100
C=CC(=O)Nc1ccc2ncnc(Nc3cccc(Br)c3)c2c1	66% and 72.7%	71.1	70	86.8	61.6	81.3	50	50.9
